# Hits are enriched below; roughly 11% of the tested compounds scored in any of these assays.
# ALDH1A1 block = ALDH1A1 (human) enzyme inhibition; hit rate 7.3% among 220,000; Potency, µM (series often up to 75.3 µM), without a hit: at the highest dose activity, negative = inhibition, most hits filed as inhibitors; Purified ALDH1A1, NADH fluorescence, propionaldehyde substrate;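 note: potency is the fitted concentration of half-maximal effect; plate controls were no enzyme wells and a reference inhibitor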
# Target sequence (P00352 whole entry, looked up): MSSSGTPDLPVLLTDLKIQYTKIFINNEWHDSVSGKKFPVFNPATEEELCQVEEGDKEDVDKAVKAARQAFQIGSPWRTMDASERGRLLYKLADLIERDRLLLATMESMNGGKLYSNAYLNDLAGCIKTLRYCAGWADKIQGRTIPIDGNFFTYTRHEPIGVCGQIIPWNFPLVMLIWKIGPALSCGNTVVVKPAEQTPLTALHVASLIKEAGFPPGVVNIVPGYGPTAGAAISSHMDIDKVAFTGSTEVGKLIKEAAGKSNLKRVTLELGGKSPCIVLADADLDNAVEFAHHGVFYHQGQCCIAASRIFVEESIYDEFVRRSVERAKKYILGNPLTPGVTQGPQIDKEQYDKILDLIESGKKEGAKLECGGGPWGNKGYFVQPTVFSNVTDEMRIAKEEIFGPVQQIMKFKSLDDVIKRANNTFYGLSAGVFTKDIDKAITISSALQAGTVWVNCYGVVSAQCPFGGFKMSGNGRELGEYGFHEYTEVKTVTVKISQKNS
# HPGD inh = HPGD (human) dehydrogenase inhibition | P15428 | purified HPGD, NADH fluorescence kinetic, PGE2 substrate | Potency, µM, without a hit: at the top dose activity change, negative = inhibition, most hits filed as inhibitors | hit rate 4.3% among 150,000 | AID 894; note: potency is the fitted concentration of half-maximal effect
# Target sequence (P15428 whole entry, looked up): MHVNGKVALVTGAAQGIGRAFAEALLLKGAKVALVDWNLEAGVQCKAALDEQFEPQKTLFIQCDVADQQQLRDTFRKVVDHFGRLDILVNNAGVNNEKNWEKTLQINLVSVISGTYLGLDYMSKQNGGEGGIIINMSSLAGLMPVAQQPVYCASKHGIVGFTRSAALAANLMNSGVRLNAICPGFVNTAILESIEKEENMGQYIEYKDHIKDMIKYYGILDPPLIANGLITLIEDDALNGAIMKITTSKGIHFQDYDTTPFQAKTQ
#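 20 nM HPGD preincubated 15 min at room temperature with compound in 50 mM Tris-HCl pH 8, 0.01% Tween 20. Started with 1 mM NAD+ and 30 uM prostaglandin E2; NADH fluorescence (360/450 nm) read 5 times over 30-s intervals, last minus first.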
# PNC assembly inh = blocks assembly of the perinucleolar compartment; activity change (PNC), negative = inhibition, % at 10 µM; PC3M PTB-GFP, PNC prevalence imaging, 16 h; stronger effect = lower value; AID 2417; hit rate 3.1% among 140,000;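 active = readout at or below -70, meaning at least 70% loss of cells showing the perinucleolar compartment, a nuclear body marking cancer cells; inconclusive = readout between -30 and a set limit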;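 note: plate controls were DMSO wells for no effect and camptothecin positive control wells for full effect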
#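 Read-out is percentage of cells bearing a perinucleolar compartment, from automated 20x imaging of fixed, Hoechst-stained PC3M PTB-GFP cells. Cells were seeded 4 h, then exposed 16 h to compound (23 nl of library stock) in duplicate plates.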
# ALOX12 inhib = inhibitors of human 12-lipoxygenase (ALOX12); P18054; purified 12-hLO, xylenol orange hydroperoxide absorbance; Potency, µM (highest dose often 57.1 µM), for inactives: top-dose activity change, negative = inhibition, actives largely listed as inhibitors; hit rate 0.12% among 150,000; active = well fitted curve in the direction sought with a large enough effect; inconclusive = small, poorly fitted or top-dose-only effect, or another doubt; inactive = no such curve, though single readings can be large; an effect the other way counts as inactive or inconclusive; note: potency is the fitted concentration of half-maximal effect; nearly all actives have a fitted effect of over 55% in size
#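 Hydroperoxide output read as Fe(III)-xylenol orange absorbance, 573-to-405 nm ratio, after 30 min reaction with 40 uM arachidonic acid. Enzyme: 150 nM purified human 12hLO, 15 min compound preincubation; 25 mM Hepes pH 7.0, room temperature.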
# IMPase Li inh = cell-permeable IMPase inhibitors with lithium potentiation. AID 1457. hit rate 0.35% among 210,000. Potency, µM (series often up to 59.4 µM), without a hit: at the top dose activity, negative = IMPase inhibition, usual class: inhibitors. CHO-M1 cells, IP1 TR-FRET (IP-One), carbachol + lithium; active = well fitted curve in the direction sought with a large enough effect; inconclusive = small, poorly fitted or top-dose-only effect, or another doubt; inactive = no such curve, though single readings can be large; an effect the other way counts as inactive or inconclusive;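 note: IP1 builds up when IMPase is blocked and the TR-FRET signal falls; potency is the fitted concentration of half-maximal effect; plate controls were basal vehicle for no effect and high inhibitor control for full effect; nearly all actives have a fitted effect of over 50% in size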
#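 CHO cells stably expressing M1 receptor (2000/well) were cultured 16–30 h, then exposed to compounds with a small lithium addition for 30 min at 37C. IP1 was measured by TR-FRET competition; AC50 from Hill fits.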
# IMPase inh = IMPase inhibition in cells; CHO-M1 cells, IP1 accumulation, HTRF TR-FRET ratio; inhibition (IP1 accumulation), % at 46.1 µM; 120,000 tested, under 10 active; AID 901; active = well fitted curve in the direction sought with a large enough effect in the signal ratio, not every such curve was filed as active; inconclusive = small, poorly fitted or top-dose-only effect, or a change in a side signal; inactive = no such curve, though single readings can be large or run the other way; the % refers to the signal ratio;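 note: cells stimulated with carbachol in lithium chloride buffer; plate controls were DMSO basal wells for no effect and reference inhibitor wells for full effect; higher means more IMPase inhibition seen as more IP1 and lower FRET ratio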
#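 Seeded CHO-M1 cells were dosed with compound at up to 46 uM, stimulated with carbachol for 30 min, then lysed in IP-One detection reagents. Higher IP1 lowers the TR-FRET signal.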
# * hit, by the source's call; ? = inconclusive; . = no result shown; [ ] = another dose, or the depositor's remark. Unless noted, calls come from the whole dose curve; as a rule, active = well fitted inhibition curve with a large enough effect (not every such curve was filed as active); inconclusive = small, poorly fitted or top-dose-only effect, or another doubt; inactive = no such curve, though single readings can be large or run the other way. Unless noted, % is set by controls: 0 for no effect and ±100 for the full control effect.
SMILES,ALDH1A1 block,HPGD inh,PNC assembly inh,ALOX12 inhib,IMPase Li inh,IMPase inh
O=S(=O)(NCCOCCNS(=O)(=O)c1ccccc1)c1ccccc1,25.1µM*,-2.5%,-18.8,-2.6%,-12.0%[38.3 µM],-1.8
O=C(Nc1cccc(F)c1)c1ccc2c(c1)OCO2,-1.3%,?,?,3.7%,3.0%[38.3 µM],7.4
CC(C)(C)c1ccc(O)c(CN(Cc2cc(C(C)(C)C)ccc2O)C2CCCCC2)c1,7.9%[13.5 µM],-12.4%,.,-8.7%[11.4 µM],-12.9%,.
O=C(Nc1ccc(N2CCCCC2)c(Cl)c1)c1cccnc1,?,-12.6%,?,-2.4%,-4.0%[38.3 µM],-1.5
C/C(Cn1nnc([N+](=O)[O-])n1)=N\NC(=O)c1ccc(C)cc1,-7.2%,-4.2%,-109.0*,1.7%,-1.0%,.
COc1ccc(/C=C(/C#N)S(=O)(=O)c2ccc(C)cc2)cc1,-3.6%,25.1µM*,-0.9,-0.1%,26.3%[38.3 µM],3.1
CCCCC/C=C\C/C=C\C/C=C\CCCCC(N)=O,7.5%,-7.2%,.,4.6%,2.4%,.
CCOC(=O)N1CCN(C(=O)CN(c2ccccc2F)S(=O)(=O)c2ccc(C)cc2)CC1,.,.,.,.,.,-4.9
COc1ccc(-c2noc(C3CCCN(S(=O)(=O)c4ccc(C)c(Cl)c4)C3)n2)cc1OC (stereo not drawn),1.1%,.,8.8,-2.6%,.,18.5
O=C(O)CCCSc1ccccc1,21.9%[13.5 µM],-11.0%,.,1.3%[11.4 µM],-3.0%,.
C/C(=N\NC(=S)Nc1ccc(F)cc1)C1CC1,15µM*,0.0%,?,-24.8%,-4.7%[38.3 µM],3.1
CCOC(=O)c1cnn(-c2cc(C(C)(C)C)nc3c(-c4ccccc4)c(C)nn23)c1N,8.7%,-4.8%,1.5,3.2%,10.5%[38.3 µM],1.7
CC(C)NC(=O)COC(=O)c1cc(Br)ccc1Cl,-4.5%,22.4µM*,-1.2,1.6%,-0.4%,3.4
CSc1cccc(NC(=O)CSc2nc3ccccc3o2)c1,?,-23.0%,-98.2*,-8.7%,21.3%[38.3 µM],-4.4
COC(=O)c1cc(C(=O)OC)cc(N2C(=O)CC(NNC(=O)c3ccc(C)cc3)C2=O)c1 (stereo not drawn),1.7%,14.1µM*,137.3,-10.5%,-12.3%,.
COc1ccc(NS(=O)(=O)c2cccc(Cl)c2Cl)cc1S(=O)(=O)N1CCCCC1,0.355µM*,-3.0%,9.7,-4.1%,-2.8%,-0.1
COc1cc(NC(=S)Nc2cccnc2)cc(OC)c1,31.6µM*,28.2µM*,?,-21.5%,-7.2%,9.9
CCCCCC(=O)NC(=S)Nc1cccc(C(C)=O)c1,?,14.1µM*,2.3,-25.7%,14.4%,.
CCNc1ncc2nc(CCc3ccccc3)c(=O)n(-c3ccccc3)c2n1,?,?,.,-8.2%,-4.5%,.
O=C(O)c1cc(N/N=C/c2ccc(N3CCOCC3)s2)ccc1Cl,2.82µM*,?,38.0,-6.4%,28.1%,.
CC(=O)OC[C@H]1O[C@@H](O/N=C\[C@@H](C)[C@H](OCc2ccccc2)C(C)C)[C@H](OC(C)=O)[C@@H](OC(C)=O)[C@H]1OC(C)=O,-11.8%[13.5 µM],.,.,.,.,.
CC(C(=O)Oc1ccc2c(c1)OCO2)N1C(=O)c2ccccc2C1=O (stereo not drawn),-5.0%,-12.6%,23.3,6.0%,-8.0%[38.3 µM],2.1
COc1cc(/C=N/NC(=O)COc2ccc(Cl)cc2)ccc1OS(=O)(=O)c1ccc(C)cc1,?,-16.2%,3.7,-0.8%,20.0%[38.3 µM],6.9
CCOC(=O)c1c(NC(=O)CSc2nc3c(c(=O)n(C)c(=O)n3C)n2C(C)C)sc(C)c1C,-2.7%,-6.5%,?,0.2%,27.1%[38.3 µM],0.0
O=C(CSc1nc2ccccc2c(=O)n1-c1ccccc1)NCc1ccco1,4.47µM*,-25.5%,-0.8,-7.1%,?,15.3
SMILES,ALDH1A1 block,HPGD inh,PNC assembly inh,ALOX12 inhib,IMPase Li inh,IMPase inh
O=C(NCc1cccnc1)c1cc(Sc2ccccc2Cl)nc2ccccc12,7.94µM*,-7.4%,-24.5,-4.6%,14.7%,.
O=C(N1CCCCC1)N1CCN(C(=O)N(c2ccccc2)c2ccccc2)CC1,11.2µM*,-1.5%,-1.2,-0.7%,18.6%[38.3 µM],0.3
COCCNC(=O)/C(C#N)=C/c1cc(C)n(C2CCCCC2)c1C,?,.,.,.,1.3%,.
Cc1ccc(N2CCN(Cc3nnc(-c4ccc5c(c4)OCO5)o3)CC2)c(C)c1,.,.,.,.,.,-4.1
Cc1ccc(NC(=O)COC(=O)C(CC(C)C)N2C(=O)C3CC=CCC3C2=O)c(C)c1 (stereo not drawn),-15.4%,-8.0%,-87.0*,0.4%,11.5%,-2.4
COC(=O)C(Cc1cncn1COCc1ccccc1)NC(=O)OC(C)(C)C (stereo not drawn),20µM*,-5.1%,12.3,-1.3%,-17.8%[38.3 µM],4.3
COc1ccc(-c2noc(COc3cc(C)ccc3C)n2)cc1OC,.,.,.,.,.,16.6
CC(C)CCSc1nnc2n(-c3ccccc3)c(=O)c3c4c(sc3n12)CC(C)CC4 (stereo not drawn),.,.,.,.,.,-2.0
Cc1cnc(CN(C)Cc2c(C(=O)N3CCc4ccccc4C3)nc3ccc(Cl)cn23)[nH]1,17.8µM*,.,.,.,14.1%,.
COc1ccc(N2C(=O)[C@@H]3[C@H](C2=O)[C@H]2c4ccccc4C=CN2[C@@H]3C(=O)Nc2ccccc2)cc1,25.1µM*,-21.9%,22.0,-6.9%,13.7%[38.3 µM],-3.0
CCOC(=O)c1c(NC(=O)c2ccco2)sc(C(=O)N2CCCC2)c1C,?,14.1µM*,20.3,2.5%,28.3%[38.3 µM],-2.7
O=C(Nc1cccc(S(=O)(=O)N2CCCCC2)c1)c1ccc([N+](=O)[O-])o1,?,.,.,.,17.4%,.
O=C1c2cccc3cccc(c23)C(=O)N1Cc1ccccc1,3.6%,.,.,.,?,.
CCN=C1SC(C(=O)Nc2cccc(C(=O)O)c2)CC(=O)N1CC (stereo not drawn),6.8%,-11.6%,37.7,-0.8%,-21.8%[38.3 µM],-0.5
Cc1cc(C)cc(OCc2nnc(SCC(=O)c3ccccc3)o2)c1,-11.0%,28.2µM*,26.8,2.6%,21.7%[38.3 µM],-2.8[1.84 µM]
CCc1cccc(NC(=O)C2CCC(CNS(=O)(=O)c3ccc(Br)s3)CC2)c1 (stereo not drawn),.,.,.,.,.,1.9
COc1ccc(CCC(=O)N2CCN(S(=O)(=O)c3ccc4ccccc4c3)CC2)cc1,14.1µM*,-18.9%,-23.8,-6.4%,3.8%[38.3 µM],-12.9
Cc1ccc(/C=N/n2c(-c3ccc(Cl)cc3)n[nH]c2=S)s1,3.7%,.,.,.,6.4%,.
CC(=O)C1=C(O)CC(c2ccccc2)CC1=NCCc1c(C)[nH]c2ccccc12 (stereo not drawn),-0.2%,-10.9%,26.1,-7.6%,10.6%,.
CCN(CC)C(=O)CSc1nnc(-c2ccccn2)n1-c1ccc(C)c(C)c1,2.1%,-3.3%,5.8,-2.7%,8.0%[38.3 µM],-1.1
CN(C)c1ccc(NC(=O)CSc2nc3c(c(=O)[nH]2)CCCC3)cc1,-12.7%,-12.3%,50.0,-1.0%,28.9%[38.3 µM],3.9
